Test results from publication PMC5540273 (PLoS ONE, 2017).

What was measured:
Conditions in all cases: concentration: 1 μM, replicates: in singlicate; n = 1
TAOK2 = test system: TAOK2
TAOK3 = test system: TAOK3
TBK1 = test system: TBK1
TEC = test system: TEC
TESK1 = test system: TESK1
TGFBR1 = test system: TGFBR1
TGFBR2 = test system: TGFBR2
TIE1 = test system: TIE1
TIE2 = test system: T1, TIE2
T1 construct: gene TEK

TLK1 = test system: TLK1
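Further: KINOMEscan kinase panel screen.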

Compound | %Inh (TAOK2) [%] | %Inh (TAOK3) [%] | %Inh (TBK1) [%] | %Inh (TEC) [%] | %Inh (TESK1) [%] | %Inh (TGFBR1) [%] | %Inh (TGFBR2) [%] | %Inh (TIE1) [%] | %Inh (TIE2) [%] | %Inh (TLK1) [%]
Cl.Nc1ncnc2occ(-c3ccc(NC(=O)Nc4cc(C(F)(F)F)ccc4F)cc3)c12 [SB-707548] | 22 | 17 | 35 | 4 | 17 | 33 | 0 | 98.7 | 99.8 | 14
COc1ccc(COc2cc(-n3cnc4ccccc43)sc2C(N)=O)cc1 [GSK1024304] | 0 | 0 | 0 | 12 | 20 | 0 | 0 | 11 | 0 | 0
CNc1ncnc2[nH]ncc12 [SKF-18355] | 24 | 0 | 30 | 0 | 10 | 47 | 0 | 0 | 2 | 0
COc1cc(Nc2nccc(N3CCC(NC(=O)c4cccc(NC(C)=O)c4)C3)n2)cc(OC)c1OC (centres unmarked) [GSK1379754] | 0 | 0 | 17 | 0 | 15 | 0 | 0 | 61 | 0 | 0
Cn1ccc2ncnc(Oc3ccc(NC(=O)Nc4ccncc4)c(Cl)c3)c21 | 0 | 0 | 22 | 0 | 0 | 10 | 0 | 0 | 5 | 0
